Here are results for three compounds from PubChem BioAssay (NCATS).

For test [1], the target named is Lysosomal acid glucosylceramidase (Homo sapiens) (UniProt P04062). In words: Glucocerebrosidase-p2 (AID 348; in the data active means potency below about 10 µM; further: potency means the concentration at half of the fitted maximal effect). The conditions noted are these: purified GBA, blue fluorogenic substrate, 40 min. The method in brief: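 Compounds titrated from 0.6 nM upwards against 0.2 nM enzyme in pH 5.9 citric acid/KH2PO4, taurocholate, tween-20; blue fluorogenic substrate 80 uM, 40 min room temperature, stopped and read Ex 365/Em 440 for AC50.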

Test [2] is described as follows: AP1 Signaling Pathway (AID 357; active means well fitted curve in either direction with a large enough effect, not every such curve was filed as active;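 further: ME-180 reporter cells stimulated with EGF at its EC50 level; on the % scale 0 is the no-effect control and ±100 the full control effect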). The conditions noted are these: ME-180 AP-1-bla reporter, EGF-induced, beta-lactamase ratio, 5 h; at 7.69 µM (top of the series) unless noted. The method in brief: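 Titration-series screen for positive or negative modulators of EC50 EGF-induced signaling in ME-180 cells carrying an AP-1-driven beta-lactamase reporter. After 5 hours at 37 degrees Celsius, CCF4 460nm/530nm emission ratio gave %Activity; AC50 values derived.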

Test [3] addresses Cytochrome P450 1A2 (Homo sapiens) (UniProt P05177). Put plainly: p450-cyp1a2 (AID 410; calls by dose curve; further: potency means the concentration at half of the fitted maximal effect;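 on activity change, negative = inhibition: -100% = full effect of reference inhibitor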). The note with it: recombinant CYP1A2, luciferin-ME demethylation, luminescence; series mostly up to 57 µM. The method in brief: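 Luminescent readout of luciferin formed from Luciferin-ME by human CYP1A2; data normalized against complete inhibition by 57 uM furafylline. Enzyme 20nM, substrate 100uM at Km, 100mM KPO4 buffer, 60 min reaction at room temperature.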

The nature of test [4]: Stat Signaling Pathway (AID 446; active means well fitted curve in either direction with a large enough effect, not every such curve was filed as active;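 further: ME-180 cervical cancer cells given 40 pM IL-6 alongside compound; SIE-controlled beta-lactamase reporter measured as 460/530 nm FRET emission ratio; on the % scale 0 is the no-effect control and ±100 the full control effect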). The conditions noted are these: ME-180 (cervical carcinoma) SIE beta-lactamase reporter, IL-6 stimulated, 5 h; at 7.69 µM (top of the series) unless noted. An outline of the steps:
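IL-6/STAT signaling read in ME-180 cells via an SIE beta-lactamase reporter. Stimulus was 40 pM IL-6 (its AC50) for 5 hrs, so both activation and inhibition register.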

In test [5] the target is Glucocorticoid receptor (Homo sapiens) (UniProt P04150). Put plainly: GR-EFC Redistribution (AID 451; calls by dose curve; further: potency means the concentration at half of the fitted maximal effect). The conditions noted are these: CHO-K1 GR-EFC translocation, beta-gal luminescence, 2 h. The method in brief: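 Translocation of GR-ED fusion to nuclear EA restores b-gal, read by luminescence after 1 h room-temperature detection. Engineered CHO-K1 biosensor cells, 1,000/well, exposed 2 h at 37 C to titrations up to 46 uM final.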

Test [6] addresses Mitogen-activated protein kinase 10 (Mus musculus) (UniProt Q61831). In words: JNK3 AlphaScreen Assay (AID 530; active means well fitted curve in either direction with a large enough effect, not every such curve was filed as active;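 further: kinase came from lysate of stimulated human HepG2 cells; signal reports phosphorylation of biotinylated GST-cJun 1-79 at Ser73 with 10 µM ATP; on the % scale 0 is the no-effect control and ±100 the full control effect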). The note with it: JNK3 lysate, c-Jun phosphorylation; series mostly up to 57.1 µM. An outline of the steps:
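Compound titrations were preincubated 15 minutes at room temperature with substrate, antibody and pre-activated JNK3-containing HepG2 lysate. Reactions were started with 10 uM ATP and stopped with EDTA-containing bead buffer for AlphaScreen detection.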

In test [7] the target is 3',5'-cyclic-AMP phosphodiesterase 4B (Homo sapiens) (UniProt Q07343). Put plainly: qHTS Assay for Inhibitors of PDE-IV (AID 607; active means well fitted activation curve with a large enough effect in the main read-out, with a control signal flat, not every such curve was filed as active; further: % of control where 0% means no effect). The conditions noted are these: HEK293 ACTOne CNG channel cells, membrane potential fluorescence; series mostly up to 22.9 µM. The method in brief: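 Live HEK293 cells with a modified cyclic nucleotide-gated (CNG) channel report intracellular cAMP via membrane-potential dye fluorescence (ex 535/em 590 nm). Endogenous PDE-IV was targeted. Compounds were tested at up to 22.9 uM final; RO 20-1724 100 uM served as control.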
Background: In qHTS, concentration-response curves come from the screen itself.

Test [8] in a line: qHTS Assay for Lipid Storage Modulators (AID 1519; calls by dose curve). The note with it: Drosophila S3 cells, BODIPY lipid droplet/cell ratio, laser cytometry, cells loaded with oleic acid; for activity change, negative = inhibition: at 57.5 µM (top of the series). The method in brief:
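Cells seeded at 5,000 per well were treated with compounds over a concentration series and loaded with oleic acid (400 uM, as added). Lipid droplet fluorescence (488 nm excitation, 500-530 nm channel) was read by laser-scanning cytometry and normalized to 20 uM Triacsin C.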

Test [9] can be described thus: Primary qHTS for small molecule stabilizers of the endoplasmic reticulum resident proteome: Secreted ER Calcium Modulated Protein (SERCaMP) assay (AID 1508630). Further: on the % scale 0 is the no-effect control and ±100 the full control effect. The conditions noted are these: SH-SY5Y GLuc-SERCaMP (Gaussia luciferase released on ER calcium loss) secretion, thapsigargin, luminescence; series mostly up to 38.4 µM. The method in brief:
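GLuc-SERCaMP-expressing SH-SY5Y cells, pretreated 16 h with compound, are challenged with thapsigargin to empty ER calcium stores; after 4 h, coelenterazine is added directly to the medium and luminescence is imaged.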

Test [10] concerns the target Glucocorticoid receptor (Homo sapiens) (UniProt P04150). In words: GR-GFP Redistribution (AID 450;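 active means compounds whose dose series gives a full or clear partial fitted curve of increased nuclear translocation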; further: potency means the concentration at half of the fitted maximal effect). The note with it: U2OS GR-GFP nuclear translocation, laser cytometry, 2 h.
In test [11] the target is Cytochrome P450 3A4 (Homo sapiens) (UniProt P08684). In words: qHTS Assay for Inhibitors and Substrates of Cytochrome P450 3A4 (AID 884). Further: on the % scale 0 is the no-effect control and ±100 the full control effect; nearly all actives have a fitted effect of over 50% in size. The conditions noted are these: recombinant CYP3A4, Luciferin-PPXE luminescence; series mostly up to 57.1 µM. The method in brief:
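20 nM human CYP3A4 with 25 uM Luciferin-PPXE (at KM) in 200 mM KPO4, preincubated 10 min with compound; NADPH regeneration started a 60 min RT reaction. Luciferin detected by luminescence, normalized to 57 uM ketoconazole as full inhibition.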

In test [12] the target is Cytochrome P450 2C19 (Homo sapiens) (UniProt P33261). Put plainly: qHTS Assay for Inhibitors and Substrates of Cytochrome P450 2C19 (AID 899). Further: potency means the concentration at half of the fitted maximal effect; nearly all actives have a fitted effect of over 60% in size. The note with it: recombinant CYP2C19, luciferin-H EGE luminescence; series mostly up to 57.1 µM. The method in brief: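 5nM enzyme + 10uM Luciferin-H EGE (=KM), 50mM KPO4; cpd pin-transferred, 10 min 37C; NADPH regen, 60 min 37C; stopped w/ luciferin detection reagent, 20 min; luminescence. Normalized to 57uM ketoconazole (AC100).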

Test [13] in a line: Confirmation and Secondary Assay for Modulators of Hemoglobin Beta Chain Splicing at IVS2 654 locus (AID 910).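 Further: HeLa cells stably carrying EGFP split by mutant beta-globin IVS2-654 intron; per-well total GFP intensity by laser scanning cytometry after 2-day treatment; % of control where 0% means no effect.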 The conditions noted are these: HeLa EGFP-654 splicing reporter, GFP fluorescence, 48 h; series mostly up to 38.3 µM. An outline of the steps: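 Readout: per-well total peak green fluorescence (488 nm ex, 500–520 nm em) from objects 5–250 µm, reflecting correct splicing of an EGFP-654 reporter. Compounds were applied for 2 days at 37 °C to overnight-plated HeLa EGFP-654 cells; controls were DMSO and 500 nM IVS2-654 PNA.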

Test [14] can be described thus: Confirmation and Secondary Assay for Modulators of Hemoglobin Beta Chain Splicing at IVS2 705 locus (AID 930).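 Further: HeLa cells stably expressing the EGFP-705 splicing reporter; GFP fluorescence per well restored by corrected splicing of the IVS2-705 intron in EGFP; % of control where 0% means no effect.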 The note with it: HeLa EGFP-705 splicing reporter, GFP fluorescence, 48 h; series mostly up to 38.3 µM. An outline of the steps:
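Fluorescence gain (488 nm laser, 500-520 nm PMT) reflects restored correct splicing of a mutant IVS2-705 intron inside EGFP in stably transfected HeLa cells after 2-day compound treatment.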

The target of test [15] is Cytochrome P450 3A4 (Homo sapiens) (UniProt P08684). Put plainly: qHTS Assay for Activators of Cytochrome P450 3A4 (AID 885). Further: nearly all actives have a fitted effect of over 65% in size. The note with it: recombinant CYP3A4, Luciferin-PPXE luminescence, 60 min; series mostly up to 57.1 µM. The method in brief: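 Quantitative HTS format: compounds preincubated with 20nM human CYP3A4 and Luciferin-PPXE substrate at KM, reaction started by NADPH regeneration, stopped after 60 min, luciferase luminescence read 20 min later.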

The target in test [16] is Cytochrome P450 2D6 (Homo sapiens) (UniProt P10635). In words: qHTS Assay for Inhibitors and Substrates of Cytochrome P450 2D6 (AID 891). Further: potency means the concentration at half of the fitted maximal effect; nearly all actives have a fitted effect of over 60% in size. The conditions noted are these: recombinant CYP2D6, luciferin-ME EGE luminescence; series mostly up to 57.1 µM. The method in brief: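 Human CYP2D6 (5 nM) with 30 uM Luciferin-ME EGE (at Km) in 100 mM KPO4, compound preincubated 10 min, then NADPH regeneration system for 60 min at room temperature. Luciferin read by luminescence; normalized to 1.43 uM quinidine.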

Test [17] concerns the target Ubiquitin carboxyl-terminal hydrolase 1 (Homo sapiens) (UniProt O94782). Put plainly: Inhibitors of USP1/UAF1: Pilot qHTS (AID 504865).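 Further: rhodamine fluorescence freed from ubiquitin-rhodamine substrate followed over time; top concentration of the series differs between compounds; on the % scale 0 is the no-effect control and ±100 the full control effect; nearly all actives have a fitted effect of over 35% in size.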 The note with it: purified USP1/UAF1, Ub-rhodamine cleavage fluorescence; series mostly up to 54.9 µM. The method in brief: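 1nM USP1/UAF1 + cpd, 15 min RT; start w/ Ub-Rho 150nM final; kinetic FL 480/540 nm, 6 reads q60 s. Buffer 50mM HEPES pH 7.8, 0.5mM EDTA, 1mM TCEP, 0.01% Tween-20, 0.1 mg/ml BSA.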

Setting [18] is: measured here: cell count channel max response.
Setting [19] is: measured here: lipid channel max response.

Inconclusive results are not listed. Active and inactive are the calls of the source. Unless noted, the call rests on the fitted dose curve; in most records, active means well fitted curve in the direction sought with a large enough effect; inconclusive means small, poorly fitted or top-dose-only effect, or another doubt; inactive means no such curve, though single readings can be large; an effect the other way counts as inactive or inconclusive.

Lysosomal acid glucosylceramidase (Homo sapiens), sequence (P04062 whole entry, looked up): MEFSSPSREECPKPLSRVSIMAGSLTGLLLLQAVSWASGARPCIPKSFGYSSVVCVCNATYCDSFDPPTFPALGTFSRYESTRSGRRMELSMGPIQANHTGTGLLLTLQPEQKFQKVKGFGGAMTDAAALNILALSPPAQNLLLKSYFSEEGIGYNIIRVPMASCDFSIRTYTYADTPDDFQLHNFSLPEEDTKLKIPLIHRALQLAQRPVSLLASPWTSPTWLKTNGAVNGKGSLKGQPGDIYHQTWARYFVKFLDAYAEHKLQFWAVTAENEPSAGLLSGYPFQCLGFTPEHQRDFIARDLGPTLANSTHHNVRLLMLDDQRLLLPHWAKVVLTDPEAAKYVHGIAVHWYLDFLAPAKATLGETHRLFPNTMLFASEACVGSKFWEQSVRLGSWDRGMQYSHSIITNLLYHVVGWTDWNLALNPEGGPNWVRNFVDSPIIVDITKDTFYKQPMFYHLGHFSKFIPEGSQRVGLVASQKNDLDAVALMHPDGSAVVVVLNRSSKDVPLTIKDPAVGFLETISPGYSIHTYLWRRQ
Cytochrome P450 1A2 (Homo sapiens), sequence (P05177 whole entry, looked up): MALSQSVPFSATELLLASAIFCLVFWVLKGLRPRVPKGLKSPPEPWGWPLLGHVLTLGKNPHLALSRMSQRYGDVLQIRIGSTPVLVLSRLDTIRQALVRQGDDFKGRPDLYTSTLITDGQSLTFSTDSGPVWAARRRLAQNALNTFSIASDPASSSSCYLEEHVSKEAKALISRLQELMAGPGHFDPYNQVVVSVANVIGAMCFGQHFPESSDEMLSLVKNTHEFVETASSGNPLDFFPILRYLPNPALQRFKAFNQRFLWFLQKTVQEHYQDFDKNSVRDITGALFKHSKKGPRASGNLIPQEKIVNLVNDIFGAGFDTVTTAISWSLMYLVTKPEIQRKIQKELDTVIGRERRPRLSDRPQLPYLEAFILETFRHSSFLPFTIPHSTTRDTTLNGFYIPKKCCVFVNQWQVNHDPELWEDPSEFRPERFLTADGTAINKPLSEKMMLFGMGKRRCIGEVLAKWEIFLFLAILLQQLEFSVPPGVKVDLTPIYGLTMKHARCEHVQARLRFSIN
Glucocorticoid receptor (Homo sapiens), sequence (P04150 whole entry, looked up, the tested form may be a part): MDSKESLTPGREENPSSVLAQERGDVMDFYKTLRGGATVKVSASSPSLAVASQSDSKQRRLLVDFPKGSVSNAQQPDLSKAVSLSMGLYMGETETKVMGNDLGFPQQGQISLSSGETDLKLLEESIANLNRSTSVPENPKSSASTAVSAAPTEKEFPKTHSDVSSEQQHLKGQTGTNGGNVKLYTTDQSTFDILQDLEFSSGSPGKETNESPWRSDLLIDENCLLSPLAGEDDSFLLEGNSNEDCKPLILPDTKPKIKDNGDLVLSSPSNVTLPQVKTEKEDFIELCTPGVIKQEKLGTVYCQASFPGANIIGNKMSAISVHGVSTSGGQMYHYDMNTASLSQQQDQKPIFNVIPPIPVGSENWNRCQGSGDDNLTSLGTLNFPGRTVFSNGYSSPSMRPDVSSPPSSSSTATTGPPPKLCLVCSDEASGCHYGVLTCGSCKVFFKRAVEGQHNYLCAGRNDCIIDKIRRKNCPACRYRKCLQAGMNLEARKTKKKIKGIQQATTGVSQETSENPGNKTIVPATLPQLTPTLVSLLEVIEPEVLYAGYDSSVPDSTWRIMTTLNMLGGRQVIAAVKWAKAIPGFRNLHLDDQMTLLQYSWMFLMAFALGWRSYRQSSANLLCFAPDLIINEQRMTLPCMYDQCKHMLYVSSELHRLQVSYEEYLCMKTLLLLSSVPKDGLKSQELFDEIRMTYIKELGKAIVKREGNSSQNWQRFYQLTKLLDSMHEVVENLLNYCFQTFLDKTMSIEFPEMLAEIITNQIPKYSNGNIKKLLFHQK
3',5'-cyclic-AMP phosphodiesterase 4B (Homo sapiens), sequence (Q07343 whole entry, looked up): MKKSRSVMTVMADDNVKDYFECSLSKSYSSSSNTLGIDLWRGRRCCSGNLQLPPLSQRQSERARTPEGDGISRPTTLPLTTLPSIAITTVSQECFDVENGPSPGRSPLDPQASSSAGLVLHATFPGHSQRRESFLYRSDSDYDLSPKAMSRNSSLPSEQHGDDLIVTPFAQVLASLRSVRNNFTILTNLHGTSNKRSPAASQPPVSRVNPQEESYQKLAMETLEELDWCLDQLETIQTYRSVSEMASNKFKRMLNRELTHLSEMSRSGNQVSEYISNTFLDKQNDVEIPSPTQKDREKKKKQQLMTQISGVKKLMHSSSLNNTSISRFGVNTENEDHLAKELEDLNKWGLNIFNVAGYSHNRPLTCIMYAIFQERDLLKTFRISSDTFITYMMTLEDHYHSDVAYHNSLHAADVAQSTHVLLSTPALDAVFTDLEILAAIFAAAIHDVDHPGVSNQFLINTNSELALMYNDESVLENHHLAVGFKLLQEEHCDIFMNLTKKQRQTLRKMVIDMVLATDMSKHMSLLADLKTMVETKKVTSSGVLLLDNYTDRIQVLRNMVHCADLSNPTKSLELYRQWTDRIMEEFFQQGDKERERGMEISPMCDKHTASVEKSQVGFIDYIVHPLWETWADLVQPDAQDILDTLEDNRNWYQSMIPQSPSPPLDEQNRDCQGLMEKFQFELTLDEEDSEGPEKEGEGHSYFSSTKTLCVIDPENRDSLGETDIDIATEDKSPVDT
Cytochrome P450 3A4 (Homo sapiens), sequence (P08684 whole entry, looked up): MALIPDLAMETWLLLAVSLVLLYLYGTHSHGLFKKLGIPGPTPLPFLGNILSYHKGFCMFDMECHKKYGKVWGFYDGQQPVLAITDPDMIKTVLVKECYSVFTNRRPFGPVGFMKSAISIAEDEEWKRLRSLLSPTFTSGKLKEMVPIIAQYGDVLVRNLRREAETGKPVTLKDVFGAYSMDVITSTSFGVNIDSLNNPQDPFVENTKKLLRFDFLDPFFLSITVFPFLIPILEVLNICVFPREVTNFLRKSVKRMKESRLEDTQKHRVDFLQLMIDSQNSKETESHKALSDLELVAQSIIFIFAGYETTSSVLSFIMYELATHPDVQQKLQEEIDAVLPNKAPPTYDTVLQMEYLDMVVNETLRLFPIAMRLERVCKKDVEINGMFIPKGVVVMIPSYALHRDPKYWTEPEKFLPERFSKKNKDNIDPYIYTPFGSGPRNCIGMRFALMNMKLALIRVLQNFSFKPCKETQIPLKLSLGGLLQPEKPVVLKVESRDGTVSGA
Cytochrome P450 2C19 (Homo sapiens), sequence (P33261 whole entry, looked up): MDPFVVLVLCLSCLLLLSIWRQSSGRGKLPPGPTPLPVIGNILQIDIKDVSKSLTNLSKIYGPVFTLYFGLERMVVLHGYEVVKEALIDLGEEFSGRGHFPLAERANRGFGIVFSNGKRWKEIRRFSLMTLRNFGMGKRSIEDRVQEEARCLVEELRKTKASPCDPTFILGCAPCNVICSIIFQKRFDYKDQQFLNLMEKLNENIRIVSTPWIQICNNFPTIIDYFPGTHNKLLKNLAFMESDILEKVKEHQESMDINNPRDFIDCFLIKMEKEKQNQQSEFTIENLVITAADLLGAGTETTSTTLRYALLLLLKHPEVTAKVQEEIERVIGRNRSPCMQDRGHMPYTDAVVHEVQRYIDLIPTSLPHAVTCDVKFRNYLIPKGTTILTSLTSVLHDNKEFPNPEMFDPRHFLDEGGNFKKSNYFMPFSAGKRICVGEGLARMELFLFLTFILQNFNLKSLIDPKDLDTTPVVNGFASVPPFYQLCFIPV
Cytochrome P450 2D6 (Homo sapiens), sequence (P10635 whole entry, looked up): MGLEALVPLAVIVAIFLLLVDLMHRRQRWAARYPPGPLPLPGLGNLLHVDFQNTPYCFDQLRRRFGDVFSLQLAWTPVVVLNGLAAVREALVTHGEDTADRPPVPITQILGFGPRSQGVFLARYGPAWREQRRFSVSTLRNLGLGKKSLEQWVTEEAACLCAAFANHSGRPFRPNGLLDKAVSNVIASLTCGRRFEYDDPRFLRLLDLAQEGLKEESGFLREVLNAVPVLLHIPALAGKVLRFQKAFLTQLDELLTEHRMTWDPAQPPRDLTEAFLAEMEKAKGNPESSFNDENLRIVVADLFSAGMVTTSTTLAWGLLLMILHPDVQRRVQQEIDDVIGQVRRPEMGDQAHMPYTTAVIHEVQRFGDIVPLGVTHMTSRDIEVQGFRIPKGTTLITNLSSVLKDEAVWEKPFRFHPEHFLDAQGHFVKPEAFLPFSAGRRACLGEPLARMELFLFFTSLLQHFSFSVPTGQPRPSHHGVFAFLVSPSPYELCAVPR
Ubiquitin carboxyl-terminal hydrolase 1 (Homo sapiens), sequence (O94782 whole entry, looked up): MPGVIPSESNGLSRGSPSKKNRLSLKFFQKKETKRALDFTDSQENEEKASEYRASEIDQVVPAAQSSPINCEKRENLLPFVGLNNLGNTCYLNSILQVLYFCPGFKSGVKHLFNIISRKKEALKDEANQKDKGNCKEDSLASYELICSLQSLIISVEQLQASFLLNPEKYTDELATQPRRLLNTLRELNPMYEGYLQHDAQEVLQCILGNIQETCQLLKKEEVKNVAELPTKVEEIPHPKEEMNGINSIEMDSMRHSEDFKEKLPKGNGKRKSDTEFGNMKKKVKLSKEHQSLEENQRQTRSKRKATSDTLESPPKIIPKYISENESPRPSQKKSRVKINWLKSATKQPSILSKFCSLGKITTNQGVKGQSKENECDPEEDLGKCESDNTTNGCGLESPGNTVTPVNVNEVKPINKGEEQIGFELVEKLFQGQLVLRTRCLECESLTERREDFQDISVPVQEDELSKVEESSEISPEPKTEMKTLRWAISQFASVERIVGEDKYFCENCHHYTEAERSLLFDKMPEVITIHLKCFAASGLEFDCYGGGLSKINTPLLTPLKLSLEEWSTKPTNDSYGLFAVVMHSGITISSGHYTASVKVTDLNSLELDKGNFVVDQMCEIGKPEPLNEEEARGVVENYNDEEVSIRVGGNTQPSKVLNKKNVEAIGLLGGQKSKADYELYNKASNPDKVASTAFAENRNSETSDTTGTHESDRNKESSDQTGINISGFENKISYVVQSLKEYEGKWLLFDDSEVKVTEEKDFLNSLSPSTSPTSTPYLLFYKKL

Turning to `COCC(=O)N1CCC2(CCN(Cc3ccccc3OC)CC2)CC1`, the Potency was > 11.4 µM (inactive) in test [1] and > 46 µM (inactive) in test [5]. In addition, the figures for the activity change, negative = inhibition in [2] and in [8] were -3.62% (inactive) and -2.32% (inactive), respectively. Further, the Potency result in [3], in [6] and in test [7] was “inactive” throughout. Also, the activity, negative = inhibition in [4] is -4.34% (inactive). The max response in [8] (setting [18]) is -22.5%; in test [8] (setting [19]) it was -24%. In addition, the result in test [9] was inactive.

For `CN(C)c1ccc(-c2cncnc2NCc2ccccc2)cc1`, the Potency in test [1] was > 11.4 µM (inactive); in test [3] it was 1 µM (active); in test [10] it was > 46 µM (inactive); in test [5], > 46 µM (inactive); in test [12], 0.398 µM (active). Besides, the activity change, negative = inhibition in test [2] was -0.796% (inactive); in test [8], 9.86% (inactive). The activity, negative = inhibition in [4] was -2.24% (inactive). Besides, the Potency result in [11] and in test [13] was “inactive” each time. The outcome in [14] and in test [9] was inactive. The max response was -3.1% in [8] (setting [18]) and 16.1% in test [8] (setting [19]).

With `CN(C)Cc1ccccc1-c1cc(-n2ccnc2)ncn1`, the Potency in [1] is > 11.4 µM (inactive); in [3], 5.01 µM (active); in test [10], > 46 µM (inactive); in [5] it was > 46 µM (inactive); in test [16], 2.51 µM (active). Also, the activity change, negative = inhibition in test [2] is -2.52% (inactive); in test [8] it was 11.3% (inactive). In addition, the activity, negative = inhibition in test [4] is 1.39% (inactive). Besides, the Potency result in test [6], in [7], in [15], in test [13] and in test [17] was “inactive” throughout. Besides, the result in [14] and in [9] was inactive. The max response is 4.13% in test [8] (setting [18]) and 14.2% in test [8] (setting [19]).
